MARV entry inh: qHTS for inhibitors of binding or entry into cells for Marburg Virus. AID 540276, 2011. Marburg virus pseudotyped entry inhibition, cell reporter. hit rate 1.8% among 300,000. Potency, µM (series often up to 37.8 µM), for inactives: at the highest dose activity change, negative = inhibition, most hits filed as inhibitors; calls by dose curve; tested in HEK293 cells; note: potency is the fitted concentration of half-maximal effect
FMDV inh: High Throughput Screening for Foot and Mouth Disease Virus Antivirals; FMDV antiviral cell-based qHTS; Potency, µM (doses to about 57.9 µM), without a hit: at the top dose activity change, negative = inhibition, actives largely listed as inhibitors; hit rate 1.2% among 410,000; calls by dose curve; tested in HEK293T cells; note: read-out not given here; potency is the fitted concentration of half-maximal effect; nearly all actives have a fitted effect of over 45% in size
HCV inhibitor: qHTS Assay for Inhibitors of Hepatitis C Virus (HCV); Huh7.5.1 HCVcc-Cre infection, luciferase reporter, 44 h; Potency, µM (series often up to 41.8 µM), inactives show at the highest dose activity change, negative = inhibition, usual class: inhibitors; hit rate 3.4% among 340,000; AID 651820, 2012; active = well fitted inhibition curve with a large enough effect; inconclusive = small, poorly fitted or top-dose-only effect, or another doubt; inactive = no such curve, though single readings can be large or run the other way; note: potency is the fitted concentration of half-maximal effect
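After 44 h co-culture of compound, cells and HCVcc-Cre (~0.5 moi), substrate is added for 15 min at room temperature and luciferase measured over 15 sec. Cells were seeded at 1,000/well and pre-cultured 4 h.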
HCMV inh: qHTS Assay for inhibitors of the human cytomegalovirus (HCMV). AID 1259415, 2018. HFF cells, HCMV-luciferase reporter, 72 h; active compounds read low. hit rate 4.5% among 410,000. activity change, negative = inhibition, % at 57.5 µM; in the data active = activity change below about -60%; inconclusive = no clear call, values can overlap the other calls; inactive = above about -39%
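Compounds were evaluated in HFFs infected with an HCMV luciferase reporter virus (MOI 1 PFU/cell). Luciferase in lysates collected 72 h post infection served as the replication measure.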
LASV entry inh: qHTS for Inhibitors of binding or entry into cells for Lassa Virus | hit rate 1.2% among 300,000 | Potency, µM (top dose mostly 37.9 µM), inactives show at the top dose activity change, negative = inhibition, usual class: inhibitors | Lassa virus pseudotype entry inhibition, cell reporter; calls by dose curve; tested in HEK293 cells; note: potency is the fitted concentration of half-maximal effect; nearly all actives have a fitted effect of over 50% in size
* marks the source's active call; other numbers are inactive results; ! = a repeat was not active; [ ] = remark or other dose. The list is not random: actives were taken first. Their share in the collection is about 7.9%. % is set by controls: 0 for no effect and ±100 for the full control effect.

How did Cc1ccc(NC(=O)c2oc3ccccc3c2NC(=O)C2CC2)cc1 do in these assays?
FMDV inh: -10.2%; HCV inhibitor: -1.6%; HCMV inh: inconclusive

What do the screens show for `COc1ccccc1CNCc1cc(OC)c(OC)cc1OC`?
MARV entry inh: -5.4%; FMDV inh: -1.3%; HCV inhibitor: -9.6%; HCMV inh: -2.4; LASV entry inh: -0.2%

What do the screens show for `O=c1cc(CSc2ccccc2)nc(-c2ccccc2)[nH]1`?
MARV entry inh: -1.6%[46.1 µM]; FMDV inh: -9.8%; HCV inhibitor: -2.9%; HCMV inh: -104.6*; LASV entry inh: 0.7%

Results for O=C(N/N=C\c1cc(Br)ccc1O)c1ccc(S(=O)(=O)N2CCCCC2)cc1 ?
MARV entry inh: inconclusive; FMDV inh: -1.6%; HCV inhibitor: 3.55µM*; HCMV inh: -100.0*; LASV entry inh: inconclusive

Results for CC(C)Oc1ccc(C(CCN)C2CCCCC2)cc1 (stereo unspecified) ?
MARV entry inh: inconclusive; FMDV inh: -24.5%; HCV inhibitor: inconclusive; HCMV inh: -98.9*; LASV entry inh: inconclusive

What do the screens show for `N=c1n(CCN2CCCCC2)c2ccccc2n1CC(=O)c1ccc(Cl)c(Cl)c1`?
MARV entry inh: 8.91µM*; FMDV inh: inconclusive; HCV inhibitor: inconclusive; HCMV inh: -18.8; LASV entry inh: -21.1%

What do the screens show for `CCCCNc1oc(-c2cccs2)nc1S(=O)(=O)c1ccccc1`?
MARV entry inh: inconclusive; FMDV inh: 20.6%; HCV inhibitor: 10µM*; HCMV inh: inconclusive; LASV entry inh: inconclusive

Results for O=C(O)C1C2CCCCC2=C2CCCCC2C1C(=O)c1ccccc1 (stereo unspecified) ?
FMDV inh: -6.3%; HCV inhibitor: 13.5%; HCMV inh: -14.6

How did COc1ccc(OC)c(Nc2ncnc3sccc23)c1 do in these assays?
FMDV inh: -0.8%; HCV inhibitor: inconclusive; HCMV inh: 45.9

What do the screens show for `CCCNC(=O)C1CCN(Cc2cc3ccccc3n2Cc2ccccc2)CC1`?
FMDV inh: -28.9%; HCMV inh: -18.9; LASV entry inh: inconclusive

What do the screens show for `Cc1ccc(NC(=O)C(c2ccccc2)N2CCN(CC(=O)NC3CC3)CC2)cc1` (stereo unspecified)?
MARV entry inh: -24.2%; FMDV inh: 21.2%; HCV inhibitor: -28.4%; HCMV inh: -10.3; LASV entry inh: -25.8%

Results for CNC(=O)c1ccc2c(c1)N=C(C)c1cc(C)ccc1S2 ?
MARV entry inh: inconclusive; FMDV inh: -8.6%; HCMV inh: 3.8; LASV entry inh: -17.4%[46.1 µM]

How did O=c1c(-c2ccccc2)coc2cc(O)cc(O)c12 do in these assays?
FMDV inh: 21.8%

How did OCCCCCN=c1cc(-c2ccccc2)oc2ccc(Cl)cc12 do in these assays?
MARV entry inh: inconclusive; FMDV inh: 12.4%; HCV inhibitor: inconclusive; HCMV inh: -61.9*; LASV entry inh: inconclusive

Results for Cc1cc(C(=O)CSc2nncs2)c(C)n1-c1ccc2c(c1)OCO2 ?
MARV entry inh: 15.6%; HCV inhibitor: inconclusive; HCMV inh: -69.1*; LASV entry inh: 8.0%

How did O=P1(c2ccccc2)Nc2ccccc2N1c1ccccc1 (stereo unspecified) do in these assays?
MARV entry inh: -24.3%[46.1 µM]; FMDV inh: -5.0%; HCV inhibitor: -2.1%; HCMV inh: -64.0*; LASV entry inh: 1.5%[46.1 µM]

What do the screens show for `Cc1cccc(C)c1OCc1cc(C(=O)NCC2CCCCC2)no1`?
FMDV inh: -7.5%; HCV inhibitor: 2.5%; HCMV inh: inconclusive

What do the screens show for `CCOc1cc(CNCCSc2nnnn2C)cc(Br)c1OCc1ccccc1`?
MARV entry inh: inconclusive; FMDV inh: inconclusive; HCV inhibitor: 2.82µM*; HCMV inh: 40.5; LASV entry inh: inconclusive

What do the screens show for `CCCCn1c(=N)n(CC(O)c2ccccc2)c2ccccc21` (stereo unspecified)?
MARV entry inh: 13µM*; FMDV inh: -16.5%; HCV inhibitor: inconclusive; HCMV inh: inconclusive; LASV entry inh: inconclusive

How did COc1ccc(Cc2noc(CN3CCN(C4CCc5ccccc5C4)CC3)n2)cc1OC (stereo unspecified) do in these assays?
MARV entry inh: inconclusive; FMDV inh: 20µM*; HCV inhibitor: inconclusive; HCMV inh: -35.9; LASV entry inh: -27.0%

How did CCc1cccc2c(C(=O)COC(=O)c3ccccc3)c[nH]c12 do in these assays?
MARV entry inh: 5.2%; FMDV inh: 38.4%; HCV inhibitor: inconclusive; HCMV inh: -8.8; LASV entry inh: -4.4%

How did COc1ccc(Cl)cc1NC(=O)C(=O)NC1CCCCCC1 do in these assays?
MARV entry inh: inconclusive; FMDV inh: -5.1%; HCV inhibitor: 15.5%; HCMV inh: 10.6; LASV entry inh: 0.9%

How did CCn1cc(CCCC(=O)NCc2ccccc2OC)c2ccccc21 do in these assays?
FMDV inh: -20.6%; HCV inhibitor: inconclusive; HCMV inh: 36.6

Results for Cc1ccc(NC(=O)CSc2ccccc2)cc1S(=O)(=O)N1CCOCC1 ?
MARV entry inh: -7.9%; FMDV inh: 28.9%; HCV inhibitor: -3.0%; HCMV inh: 2.6; LASV entry inh: -8.2%

What do the screens show for `Cc1cccc(CC(=O)NCc2nc3cccnc3n2Cc2ccc(F)cc2)c1`?
FMDV inh: -13.5%; HCMV inh: -63.3*; LASV entry inh: -10.2%[46.1 µM]

How did Cn1cc(CN2CCC(C(=O)Nc3cccc(-c4cccc(F)c4)c3)CC2)cn1 do in these assays?
FMDV inh: -12.2%; HCV inhibitor: 10µM*; HCMV inh: -1.2

Results for Nc1ccc(Br)c2cccnc12 ?
MARV entry inh: inconclusive; FMDV inh: -7.2%; HCV inhibitor: inconclusive; HCMV inh: -26.2; LASV entry inh: -0.9%

How did O=C(C1CCN(S(=O)(=O)c2ccccc2F)CC1)N1CCc2ccccc21 do in these assays?
FMDV inh: -17.7%; HCV inhibitor: 14.2%; HCMV inh: -67.9*

What do the screens show for `CC(Oc1ccc(Cl)cc1Cl)c1nc(-c2ccc(NC(=O)c3cccnc3)cc2)no1` (stereo unspecified)?
MARV entry inh: 11.2µM*; FMDV inh: 28.2µM*; HCV inhibitor: 11.2µM*!; HCMV inh: -72.3*; LASV entry inh: inconclusive

What do the screens show for `CC1(C)CC2CC(C)(CN2C(=S)Nc2ccccc2)C1` (stereo unspecified)?
MARV entry inh: 4.9%[46.1 µM]; FMDV inh: 65.9%; HCV inhibitor: 16.5%; HCMV inh: -61.2*; LASV entry inh: 4.1%

How did CC(C)(C)C(=O)Nc1ccc(C(=O)N/N=C/c2ccccc2OC(=O)c2ccc(Cl)cc2)cc1 do in these assays?
MARV entry inh: inconclusive; FMDV inh: -1.6%; HCV inhibitor: 10µM*; HCMV inh: -23.1; LASV entry inh: inconclusive

Screening results deposited in PubChem BioAssay by National Center for Advancing Translational Sciences (NCATS).
